# Screening results as filed in PubChem.
# Many of the other results were omitted from the sample, so hits are more common in it than they were.
# Shiga toxin inh: Shiga toxin inhibition; Vero cells, Shiga toxin protein synthesis inhibition reporter; inhibition, % at 38.7 µM; hit rate 9.2% among 290,000; in the data active = inhibition mostly above about 28%, no sharp cut-off; inactive = mostly below about 43%
# AMA1 RON2 block: inhibitors of Plasmodium falciparum AMA1-RON2 interaction. AID 720542. AlphaScreen AMA1-biotinylated RON2 peptide binding. Potency, µM (highest dose often 58.2 µM), most hits filed as inhibitors. hit rate 0.2% among 360,000; note: nearly all actives have a fitted effect of over 45% in size
#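 AMA1 (3D7) with his tag at 25 nM final met compounds first, then biotinylated RON2 peptide at 25 nM; detection used donor plus acceptor beads, 10 µg/mL apiece, read by AlphaScreen after 30 min at room temperature.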
# Cycloheximide cs: counter-screen for Shiga toxin inhibitors: cycloheximide protein synthesis inhibition. cell reporter, cycloheximide protein synthesis inhibition counterscreen. max response, %. hit rate 12% among 300,000. AID 2314; in the data active = max response mostly above about 13%, no sharp cut-off; inactive = mostly below about 14%; note: read at 38.3 µM for the half of the compounds with a filed dose
# AmpC detergent: AmpC beta-lactamase inhibition with detergent present; P00811; AmpC hydrolysis of nitrocefin, absorbance 480 nm, 0.01% Triton; Potency, µM (top dose mostly 114 µM), usual class: inhibitors; hit rate 0.041% among 370,000; AID 485294; note: nearly all actives have a fitted effect of over 25% in size
# Target sequence (P00811 whole entry, looked up): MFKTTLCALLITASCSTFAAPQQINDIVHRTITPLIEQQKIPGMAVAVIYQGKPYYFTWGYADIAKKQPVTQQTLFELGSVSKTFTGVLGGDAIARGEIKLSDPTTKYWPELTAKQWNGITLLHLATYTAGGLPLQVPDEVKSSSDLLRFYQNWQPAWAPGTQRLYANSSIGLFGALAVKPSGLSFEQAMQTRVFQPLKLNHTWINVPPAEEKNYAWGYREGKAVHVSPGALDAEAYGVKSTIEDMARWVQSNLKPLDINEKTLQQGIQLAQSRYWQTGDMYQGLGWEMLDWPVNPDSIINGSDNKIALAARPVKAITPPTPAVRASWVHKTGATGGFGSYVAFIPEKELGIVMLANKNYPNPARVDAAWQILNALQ
#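 AmpC (5.3 nM in the dispensed reagent) in 20 mM phosphate pH 7.0 with 0.01% (detergent screen) or 0.0001% Triton X-100 was preincubated with compounds for 15 min at room temperature. Nitrocefin was then added from an 800 uM solution, and hydrolysis was followed at 480 nm.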
# SARS PLP yeast: SARS-CoV PLP inhibition in yeast. hit rate 0.19% among 330,000. Potency, µM (highest dose often 32.9 µM), actives largely listed as activators. AID 485353. S. cerevisiae expressing SARS-CoV PLpro, growth rescue; calls by dose curve; note: nearly all actives have a fitted effect of over 55% in size
# AmpC inh no detg: inhibitors of E. coli AmpC beta-lactamase without detergent. P00811. hit rate 0.52% among 330,000. Potency, µM (highest dose often 57.1 µM), actives largely listed as inhibitors. AmpC nitrocefin hydrolysis, absorbance 480 nm, 0.0001% Triton; note: nearly all actives have a fitted effect of over 20% in size
#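 AmpC (5.3 nM in the dispensed reagent) in 20 mM phosphate pH 7.0 with 0.01% (detergent screen) or 0.0001% Triton X-100 was preincubated with compounds for 15 min at room temperature. Nitrocefin was then added from an 800 uM solution, and hydrolysis was followed at 480 nm.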
# Hits are given with their value; 0 = inactive; ? = inconclusive; - = not tested or not shown; ! = not active in a repeat; [ ] = remark or other dose. Unless noted, calls come from the whole dose curve; as a rule, active = well fitted curve in the direction sought with a large enough effect; inconclusive = small, poorly fitted or top-dose-only effect, or another doubt; inactive = no such curve, though single readings can be large; an effect the other way counts as inactive or inconclusive.
SMILES,Shiga toxin inh,AMA1 RON2 block,Cycloheximide cs,AmpC detergent,SARS PLP yeast,AmpC inh no detg
CN1CCCN(C(=O)/C=C/c2ccc(F)cc2)CC1,0,0,16,0,0,0
Cc1cc(C)cc(NC(=O)c2ccc(CSc3nnnn3C)cc2)c1,0,0,0,0,0,0
C/C(CC(=O)Nc1ccc(Cl)cc1Cl)=N\NC(=O)C(=O)N1CCCC1,0,0,0,0,0,0
COc1cc(C(=O)O)c2c(c1C)OC(=O)c1c(C)cc(O)c(C=O)c1O2,-,0,-,-,-,-
COCc1cc(C)nc2sc(C(=O)OC)c(N)c12,0,0,0,0,0,0
COc1ccc(F)cc1C(=O)C1CCCN(Cc2cccn2-c2ccccn2)C1 (stereo not drawn),0,0,0,0,0,0
Cc1ccc(C(=O)NC(=S)NCc2ccccc2)cc1,0,0,16,0,0,0
CCCCC(=O)Nc1cccc(NC(=O)c2ccc3c(c2)OCO3)c1,0,0,14,0,0,0
O=[N+]([O-])c1ccc(N2CCCCC2)cc1,0,0,27,0,0,0
O=C(NC1CCCC1)c1cc(-c2ccc(Cl)c(Cl)c2)on1,45,0,27,0,0,0
COc1ccccc1CNC(=O)CCc1cn(C)c2ccccc12,0,0,0,0,0,0
CCCCCCn1c(=O)c(C(=O)Nc2c(C)n(C)n(-c3ccccc3)c2=O)c(O)c2ccccc21,0,0,0,?,0,0
CC1CCCC(C)N1/N=C/c1ccc([N+](=O)[O-])cc1 (stereo not drawn),54,?,43,0,0,0
COc1ccc(/C=C/C(=O)c2ccc[nH]2)c(OC)c1OC,100,0,26,?,0,0
CCCC1COC(Cn2cncn2)(c2ccc(C)cc2)O1 (stereo not drawn),0,0,0,0,0,0
N#Cc1cncc(C#Cc2ccccc2)c1,0,0,8.8,0,0,0
COC(=O)c1cccc(NC(=O)c2cccnc2)c1,0,0,0,0,0,0
O=C1OC(/C=C/c2ccccc2)=NC/1=C/C=C/c1ccccc1,0,0,0,?,0,0
CCOC(=O)/C(C#N)=C/c1ccc(N2CCN(C)CC2)cc1,0,0,29,0,0,0
O=C(NCc1ccccc1)c1ccco1,0,0,0,?,0,0
Cn1c(=O)c2c(-c3ccccc3)n(N3CCOCC3)cc2n(C)c1=O,0,0,0,?,0,0
Cc1nc(SCC(=O)c2cccs2)c2oc3ccccc3c2n1,136,0,56,0,0,0
COc1cc(/C=C(/NC(C)=O)C(=O)O)cc(Cl)c1OCc1ccc(Br)cc1,0,0,0,0,0,0
Cc1ccc(C(=O)Nc2ccccc2OC(F)F)cc1,45,0,37,?,0,0
COc1cccc(CSc2nnc(-c3ccc(F)cc3)o2)c1,0,0,18,?,0,0
SMILES,Shiga toxin inh,AMA1 RON2 block,Cycloheximide cs,AmpC detergent,SARS PLP yeast,AmpC inh no detg
CN(C)[C@@H]1C(=O)C(C(N)=O)=C(O)[C@@]2(O)C(=O)C3=C(O)c4c(O)cccc4[C@@](C)(O)C3[C@H](O)C12 (stereo partly drawn),-,1.4µM!,-,?,-,0
O=C(Nc1ccc(Cl)c(C(F)(F)F)c1)C(=O)N1CCCCC1,0,0,27,?,0,0
CN(C)S(=O)(=O)c1cc(NC(=O)CN2CCc3ccccc32)ccc1Cl,0,0,30,0,0,0
COc1ccccc1/C=C/C(=O)Nc1cccc(C(C)=O)c1,65,0,45,0,0,0
NC(=O)CC(NC(=O)c1ccccc1)c1ccc(N2CCN(c3ccc(F)cc3)CC2)c([N+](=O)[O-])c1 (stereo not drawn),0,0,0,0,0,0
COc1cccc(/C=C/C(=O)Nc2ccc3c(c2)OCCO3)c1OC,88,0,27,?,0,0[11.4 µM]
C/C(CC(=O)Nc1ccccc1Br)=N\NC(=O)C(=O)N1CCCC1,0,0,0,0,0,0
Cc1ccc(S(=O)(=O)n2ccc(-c3cccc(OCc4c(F)cccc4Cl)c3)n2)cc1,0,0,0,0,?,0
O=C(OCc1cnc(Cl)s1)c1c(F)cccc1F,0,0,0,0,0,0
O=C(NC1CCCCC1)c1cc(-c2cccs2)on1,117,0,50,?,0,0
COc1ccc(NC(=O)C2CCN(c3nc4ccccc4nc3C(F)(F)F)CC2)cc1,-,-,-,0,-,-
COc1ccccc1C(=O)Nc1ccc2ccccc2c1,-,0,-,-,-,-
CCCCC(=O)Nc1cnc(NC(=O)c2cccs2)cc1C,-,0,31,?,0,0
Cn1nc(C(=O)Nc2ccc(Cl)cc2)cc1C(=O)Nc1ccc(Cl)cc1,0,0,0,?,0,0
Cc1ccc(-c2cc(C(=O)NC3CCCC3)no2)cc1,92,0,37,?,0,0
CN(C1=C(N2CCOCC2)C(=O)c2ccccc2C1=O)c1ccccc1,0,16µM,0,0,0,0
C=CCn1c(C)cc(C(=O)COC(=O)c2ccc(N)c([N+](=O)[O-])c2)c1C,58,0,55,0,0,0
O=C(COc1ccc(F)cc1)NC1CC(=O)N(c2ccc3c(c2)OCCO3)C1 (stereo not drawn),-,-,-,0,-,-
Cc1ccc(C(=O)NC(=S)Nc2ccc(N3CCN(C(=O)c4ccco4)CC3)cc2)cc1,0,0,0,0,0,0
C=CCc1cc(C=C2C(=O)N(C)C(=O)N(C)C2=O)cc(OCC)c1OCc1ccccc1,0,0[2.32 µM],0,0,0,0
COCCn1c(C)cc(C(=O)COC(=O)c2ccc3c(c2)NC(=O)CS3)c1C,66,0[2.32 µM],28,0,0,0
COc1cc(NC(=O)c2ccc3snnc3c2)cc(OC)c1,0,0,29,0,0,0
COc1cc2c(cc1OC)CN(Cc1ccccc1)CC2,0,0,0,0,0,0
COc1ccc(Br)cc1/C=C/C(=O)Nc1ccc2ccccc2c1,0,0,33,0,0,?
O=C(Cc1ccc(NS(=O)(=O)c2cccc(C(F)(F)F)c2)cc1)NCCN1CCOCC1,-,0,-,?,0,0
SMILES,Shiga toxin inh,AMA1 RON2 block,Cycloheximide cs,AmpC detergent,SARS PLP yeast,AmpC inh no detg
Clc1ccc(-c2cn3ncsc3n2)cc1,-,-,-,0,-,-
O=C(COc1ncnc2scc(-c3ccc(Cl)cc3)c12)NCc1ccco1,53,0,0,0,0,0
Cc1ccc2nc(NCc3ccccc3)[nH]c2c1,91,0,34,0,0,0
Cc1nc(SCc2ccc(F)cc2)c2oc3ccccc3c2n1,0,0,0,0,0,0
Cc1ccc(NC(=O)C(=S)NCc2ccco2)cc1,0,0,38,0,0,0
NC(=O)/C(=C/c1ccco1)NC(=O)/C=C/c1ccccc1,0,0,0,0,0,0
CCCN(CCC)C(=O)Cn1c(=O)n(-c2cccc(C(F)(F)F)c2)c(=O)c2c(C)c(C)sc21,-,-,-,0,-,-
N#Cc1ccccc1,-,0,-,0,0,0
NC(=O)c1nsc(C(=O)N(CC(=O)NC2CCCCC2)Cc2ccc(F)cc2)c1N,116,0,53,0,0,0
